Screening results as filed in PubChem BioAssay.
D1 PAM – potentiators of human D1 dopamine receptor; P21728; HEK293 TREx D1 cells, calcium flux, dopamine EC20 potentiation; potentiation, % at 10 µM; 0.036% of 360,000 active; in the data active = potentiation above about 30%; note: 0% is about no effect
Target sequence (P21728 whole entry, looked up): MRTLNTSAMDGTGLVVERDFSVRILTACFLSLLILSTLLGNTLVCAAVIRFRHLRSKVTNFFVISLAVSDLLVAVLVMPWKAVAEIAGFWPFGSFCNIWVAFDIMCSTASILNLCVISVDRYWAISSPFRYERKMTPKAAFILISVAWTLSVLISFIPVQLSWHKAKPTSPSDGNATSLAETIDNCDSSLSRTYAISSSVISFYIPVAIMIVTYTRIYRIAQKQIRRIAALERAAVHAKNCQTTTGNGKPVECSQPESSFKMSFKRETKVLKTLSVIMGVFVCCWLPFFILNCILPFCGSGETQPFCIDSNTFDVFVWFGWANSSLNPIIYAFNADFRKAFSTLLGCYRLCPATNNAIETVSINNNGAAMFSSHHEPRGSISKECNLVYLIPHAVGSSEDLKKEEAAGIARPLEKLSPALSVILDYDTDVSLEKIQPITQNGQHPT
D1 agonist – agonists of human D1 dopamine receptor | HEK293 T-REx D1 cells, calcium flux, agonist mode | 1% of 360,000 active | activation, % at 2 µM | P21728; in the data active = activation above about 30%; note: 0% is about no effect
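Agonism was scored from calcium flux recorded over 180 s (1 read/s) after pintool compound addition, following a 10-cycle baseline. Cells were inducible force-coupled HEK293 TREx D1, plated overnight at 30 C and loaded with no-wash calcium dye.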
D1 antag – antagonists of human D1 dopamine receptor. activity change, negative = inhibition, % at 10 µM. 3.2% of 360,000 active. AID 504652. P21728. HEK293 TREx D1 cells, calcium flux, dopamine EC80; active compounds read low; in the data active = activity change below about -30%; note: % is set by controls: 0 for no effect and ±100 for the full control effect
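Tetracycline-induced HEK293 Trex D1 cells, force-coupled to calcium, dye-loaded; compounds added and read 180 s, then EC80 dopamine added and calcium flux tracked kinetically another 180 s.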
D3 antag – D3 dopamine receptor (human) antagonism; P35462; D3R cells, DiscoveRx beta-arrestin luminescence, antagonist mode; active compounds read low; max response, negative = inhibition, %; 2.5% of 360,000 active; AID 652054; in the data active = max response below about -50%; inconclusive = no clear call, values can overlap the other calls; note: % is set by controls: 0 for no effect and ±100 for the full control effect
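Cells expressing the human receptor were seeded at 1500 cells/well, incubated overnight at 37 degrees C in 5% CO2, then exposed to library compounds with dopamine controls for 90 minutes at 37 degrees C before luminescent detection.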
DRD3 agonist – D3 dopamine receptor (human) agonism. D3R DiscoveRx beta-arrestin cells, luminescence, 90 min. max activation, %. 0.58% of 410,000 active; in the data active = max activation above about 30%; note: 0% is about no effect
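Cells at 1500/well, incubated overnight, then treated with pinned compounds (dopamine as control) for 90 min at 37 degrees C. DiscoveRx reagent added for 30 - 60 minutes at room temperature; luminescence read.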
The depositor's hits bear a star; ? = inconclusive; / = no result shown. Rows were chosen to be rich in hits. Some 6% of all compounds tested hit in one or more screens of this group.

SMILES	D1 PAM	D1 agonist	D1 antag	D3 antag	DRD3 agonist
CN1CCN(c2ccc(S(=O)(=O)N3CCCCC3)cc2NC(=O)c2ccc(C#N)cc2)CC1	-2.3	0.7	-44.6*	1.3	0.8
O=C(OCc1nnc(-c2ccc(Cl)cc2)o1)C12CC3CC(CC(O)(C3)C1)C2	-8.0	8.3	-75.3*	4.7	2.2
Cn1cc(C(=O)N/N=C/c2ccc3c(c2)OCO3)c2ccccc21	-2.2	2.2	3.5	23.1	-6.5
O=C(CCCc1ccccc1)Nc1ccnn1C1CCN(Cc2ccccc2)CC1	-4.4	33.6*	-4.3	-2.7	-14.5
COCc1cc(C)nc(SCC(=O)NC2CCCCC2C)c1C#N (configuration not stated)	3.1	4.8	10.6	13.8	5.3
CCS(=O)(=O)c1nc2ccccc2n1CC(=O)Nc1ccccc1C(=O)OC	-2.0	0.8	-0.9	/	-20.1
CCCS(=O)(=O)N1CCN=C1SCc1cccc(C)c1	-1.1	5.2	-30.1*	7.7	-3.1
CCN1C=CC2=C(C#N)C(N)C(C#N)(C#N)C(c3ccccc3C(F)(F)F)C2C1 (configuration not stated)	-6.2	33.7*	12.2	21.9	-1.1
COc1cccc(CN2CCCN(S(=O)(=O)c3ccc(Br)cc3)CC2)c1	-8.6	5.1	16.7	-57.1*	0.0
CN(C(=O)c1cc(S(=O)(=O)N2CCc3ccccc32)cn1C)C1CCCCC1	0.7	3.2	-54.4*	-21.2	-3.4
CCN1CCC[C@H]1CNC(=O)c1cc(S(N)(=O)=O)ccc1OC	-3.9	2.0	-7.1	/	/
O=C(Nc1nnc(SCc2ccccn2)s1)C1CC(=O)N(c2ccccc2)C1 (configuration not stated)	-9.5	2.3	-77.8*	10.6	5.7
COc1ccc(/C=C/C(=O)OCC(=O)c2ccc(S(=O)(=O)N3CCCCC3)cc2)cc1OC	-7.3	4.9	-54.6*	-1.7	4.0
COc1ccccc1N1CCN(C(=O)CSc2nc3ccccc3nc2Cc2ccc(F)cc2)CC1	-1.9	2.4	-2.5	/	2.8
C[C@H]1O[C@H](O[C@H]2[C@H](O)[C@@H](O)[C@@H](O[C@H]3[C@H](O)[C@@H](O)[C@H](O)O[C@@H]3CO)O[C@@H]2CO)[C@H](O)[C@@H](O)[C@@H]1N[C@H]1C=C(CO)[C@@H](O)[C@H](O)[C@H]1O	/	/	/	/	-0.3
OCCN1CCN(CC(O)COc2ccc(C34CC5CC(CC(C5)C3)C4)cc2)CC1 (configuration not stated)	-3.0	63.0*	-41.8*	-27.2	-7.2
Cc1ccc(C2CCN(C(=O)Nc3ccc(Cl)c(Cl)c3)C2)cc1 (configuration not stated)	-8.4	7.5	-45.0*	/	0.0
c1ccc(Cc2noc(CN3CCCN(C4Cc5ccccc5C4)CC3)n2)cc1	-2.5	-1.0	-0.2	48.4	-9.5
CC(=O)c1ccc(N2CCN(C(=O)c3cc(-c4ccncc4)nc4ccc(Cl)cc34)CC2)cc1	3.0	4.1	6.9	0.7	34.3*
CCCSc1nc2c(c(=O)[nH]1)C(c1ccc(O)c(OCC)c1)CC(=O)N2 (configuration not stated)	-1.4	3.7	13.5	/	-9.5
CCN1CCN(C(c2ccc(SC)cc2)c2c(O)cc(C)n(CCOC)c2=O)CC1 (configuration not stated)	-4.2	-1.0	5.6	/	-4.1
CCOC(=O)c1sc(NC(=O)Nc2cccc(Cl)c2)cc1C	-14.6	9.2	-45.6*	-6.1	7.2
Cc1ccc(-n2nc(CO)c(C(=O)NC(C)c3ccccc3)n2)cc1C (configuration not stated)	3.6	2.1	-15.4	/	2.2
Oc1c(C(c2ccc(F)cc2)N2CCCC2)sc2nc(-c3ccco3)nn12 (configuration not stated)	-2.5	0.0	/	/	-1.6
NNC(=O)CN1C(c2ccc(Cl)cc2)=Nc2ccc(Br)cc2C1c1ccccc1 (configuration not stated)	-2.0	2.8	5.7	-59.0*	-9.1
SMILES	D1 PAM	D1 agonist	D1 antag	D3 antag	DRD3 agonist
Cc1nn(CC(=O)NCc2ccc(F)cc2)c2ccccc12	-0.4	-2.1	4.8	/	-10.0
COc1ccc(CCNC(=O)Cn2c(=O)c3cccn3c3ccc(F)cc32)c(OC)c1	-0.5	5.4	1.5	/	1.8
Cc1ccc(C2=NC(c3ccc(F)cc3)=Nc3ccc(C)cc3N2)cc1	-2.5	1.4	-40.0*	/	-4.8
O=C(Nc1ccc2c(c1)Cc1ccccc1-2)c1ccco1	-1.6	4.6	-11.3	-97.8*	3.8
C=CCNC(=S)NNC(=O)CC12CC3CC(CC(C3)C1)C2	-15.4	0.6	-42.2*	9.2	7.8
CCOC(=O)c1c(Nc2ccc(C)cc2)nnc(-c2ccccc2)c1-c1ccccc1	0.5	-0.6	11.5	/	21.6
COc1ccc(C)cc1N(CC(=O)N1CCCCCC1)S(=O)(=O)c1ccccc1	-5.5	0.1	23.7	-3.4	2.8
CCOC(=O)N1CCN(CC(O)COc2ccccc2C(C)C)CC1 (configuration not stated)	-2.7	1.0	-23.8	-10.4	-6.0
COc1ccc2nc(NC(=O)C3CCCN3S(=O)(=O)c3ccc(C)cc3)sc2c1 (configuration not stated)	-5.1	2.2	0.0	-70.9*	0.0
CC(C#CCN1CCCCC1)OCCOCc1ccccc1 (configuration not stated)	-4.2	1.9	13.7	0.0	-12.8
CO[C@H]1C[C@@H]2CC[C@@H](C)[C@@](O)(O2)C(=O)C(=O)N2CCCC[C@H]2C(=O)O[C@H]([C@H](C)C[C@@H]2CC[C@@H](O)[C@H](OC)C2)CC(=O)[C@H](C)C=C(C)[C@@H](O)[C@@H](OC)C(=O)[C@H](C)C[C@H](C)/C=C/C=CC=C1C	/	/	/	/	-10.6
O=S(=O)(c1ccc(Cl)cc1)c1nnn2c1nc(N1CCCCC1)c1sccc12	-2.1	1.9	-7.3	/	6.6
Clc1ccc(OCCSCc2nc3ccccc3[nH]2)cc1	-3.8	21.4	-49.1*	-5.7	2.1
Nc1c(Cl)cc(C2=NCCn3c2c2ccc([N+](=O)[O-])cc2[n+]3[O-])cc1Cl	-10.4	0.7	-32.9*	-9.7	-4.6
COc1cc(-c2nnc(-c3ccc(N4CCOCC4)cc3)o2)cc(OC)c1OC	1.4	2.1	-19.9	24.3	38.5*
COc1cc2ccccc2cc1C(=O)NC(=S)Nc1nnn(C)n1	-0.2	3.0	12.5	0.7	1.2
COc1cc(C(=O)OCCNC(=O)c2ccncc2)cc(OC)c1OC	-5.2	1.0	-39.2*	10.6	-3.5
O=C(C1CCCN(S(=O)(=O)c2cccc3cccnc23)C1)N1CCN(c2ccc(F)cc2)CC1 (configuration not stated)	-2.6	1.0	-36.4*	-29.9	-4.8
O=C(Nc1ccc(Nc2ccccc2)cc1)c1ccc(Cl)cc1Cl	/	/	/	-12.2	12.0
CCN(CC)C(=O)c1c(-c2ccccc2)c(-c2ccccc2)nn(CC)c1=O	0.5	-0.5	2.5	/	6.2
CC(C)Nc1nc(Oc2cccc(Cl)c2Cl)cc(C(F)(F)F)n1	-7.8	14.4	-32.4*	9.9	-0.6
CC1=C(C)C(=O)C(C(CCCCCC(=O)O)c2ccccc2)=C(C)C1=O (configuration not stated)	/	/	/	/	1.6
CC(C)(C)c1ccc(S(=O)(=O)NCc2ccc3c(c2)CCN3C(=O)c2ccccc2)cc1	1.7	5.5	-4.4	/	5.6
O=C(CSc1nnnn1-c1cccc2c1CCCC2)N1CCOCC1	4.8	69.8*	-8.1	7.8	14.6
CCOC(=O)CN(C(=O)CSc1nnc(C)n1-c1ccccc1)c1ccccc1	-4.0	0.7	-52.1*	12.4	-1.0
Nc1nc2ccc([N+](=O)[O-])cc2s1	/	/	/	/	-11.1
Nc1ccc(N2CCN(CCCCN3C(=O)C4CCCN4C3=O)CC2)cc1 (configuration not stated)	-11.0	4.0	4.9	-15.9	-3.7
